From PubChem BioAssay
Rows were chosen to be rich in hits. Some 1.5% of all compounds tested hit in one or more screens of this group.
IDE cell inh: inhibits human insulin-degrading enzyme in HEK cells. FAbetaB cleavage, fluorescence polarization. inhibition, % at 5.59 µM. hit rate 0.41% among 320,000. AID 434962;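 active = percent inhibition above the average of all tested compounds plus 3 SD, set per screening campaign, cut at about 16% in these data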;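 also: IDE supplied by intact live HEK cells; FP after avidin binding of uncleaved biotin substrate so inhibition keeps polarization high; 0% = DMSO wells and 100% = 60 µM reference IDE inhibitor Ii1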
CRFBP-R2 agonist: CRF-BP/CRF-R2 complex agonism | HEK293 CRF-R2/CRF-BP, calcium dye fluorescence (FLIPR); percent of saturating CRF peptide response | activation, % at 13.2 µM | hit rate 0.46% among 350,000;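 active = activation of at least 50%, plus an integration ratio under a set limit after plate pattern correction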;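 also: plate controls were neutral control wells without compound for no effect and CRF at EC100 for full effect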
Cardiac RTF inh: cardiac RTF calcium desensitization. IANBD-labeled cardiac RTF, Ca2+ fluorescence. inhibition, % at 7.15 µM. P19429+P45379. hit rate 0.12% among 340,000;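 active = inhibition above the mean inhibition of all tested compounds plus 3 SD, cut at about 17% in these data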;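 also: assay run at fixed EC70 calcium of 1.6 mM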
cardiac RTF act: cardiac RTF calcium sensitization; P19429+P45379; IANBD-labeled TnC RTF fluorescence at EC20 calcium; 0% EC20 calcium, 100% full calcium; activation, % at 7.2 µM; hit rate 0.24% among 340,000; AID 493008;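 active = activation above the mean over all tested compounds plus 3 SD, cut at about 30% in these data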;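 also: rise in fluorescence read as greater calcium sensitivity of cardiac thin filaments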
IDE cell activ: IDE (human) activation, cell-based; HEK cells, FAbeta-B cleavage, fluorescence polarization; 0% vehicle, 100% cell-free pure enzyme wells; activation, % at 5.96 µM; hit rate 0.073% among 340,000; AID 493087;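 active = activation above the mean of all tested compounds plus 3 SD, set per screening campaign, cut at about 17% in these data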
TPT1 inhibitor: inhibitors of Candida albicans tRNA 2'-phosphotransferase TPT1; hit rate 0.81% among 300,000; inhibition, % at 5 µM; recombinant caTPT1, FP RNA substrate dephosphorylation;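 active = inhibition above the mean of all tested compounds plus 3 SD, set per screening campaign, cut at about 24% in these data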;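 also: plate controls were DMSO alone for no effect and ferristatin control at 100 nM for full effect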
TPT1 inh confirm: confirmation of Candida albicans TPT1 inhibitors. shares compounds with TPT1 inhibitor. recombinant caTPT1, fluorescence polarization, RNase T1 coupled. inhibition, % at 5 µM. hit rate 74% among 2,400;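 active = inhibition above the primary screen limit, the mean inhibition of all tested compounds plus 3 SD, cut at about 25% in these data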
RNase T1 counter: blocks Aspergillus oryzae RNase T1, a TPT1 counter-screen; inhibition, % at 5 µM; RNase T1 cleavage, fluorescence polarization, 1536-well; AID 2153; hit rate 83% among 2,400; shares compounds with TPT1 inhibitor;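 active = inhibition above the solvent-only control well mean plus 3 SD, limit set per screening run, cut at about 23% in these data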;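 also: plate controls were DMSO wells with enzyme for no effect and wells without RNase T1 for full effect; inhibitors block cleavage so intact labeled substrate keeps polarization high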
Target sequence (P00651 whole entry, looked up): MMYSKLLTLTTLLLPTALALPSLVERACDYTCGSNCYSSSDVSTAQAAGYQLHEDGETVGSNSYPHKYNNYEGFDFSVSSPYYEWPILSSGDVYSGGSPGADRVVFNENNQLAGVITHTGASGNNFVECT
IDE cell inh cf: confirmation of human insulin-degrading enzyme inhibitors in cells | shares compounds with IDE cell inh | HEK cells, FAbetaB cleavage, fluorescence polarization | hit rate 51% among 1,200 | inhibition, % at 5.59 µM;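 active = mean inhibition across triplicate wells above the cutoff set by the earlier primary insulin-degrading enzyme screen, cut at about 16% in these data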;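 also: 0% = DMSO wells and 100% = 60 µM reference IDE inhibitor Ii1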
HEK cytotox: kills HEK cells in IDE inhibitor counter-screen; shares compounds with IDE cell inh; HEK293 cytotoxicity, ATP luminescence; inhibition, % at 5.59 µM; hit rate 28% among 1,200; AID 449730; in the data active = inhibition above about 22%;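 also: 0% = vehicle wells and 100% = reference cytotoxic drug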
RTF Ca inh conf: cardiac RTF calcium sensitivity inhibition, confirmation | shares compounds with Cardiac RTF inh | reconstituted cardiac thin filaments, calcium sensitivity fluorescence | inhibition, % at 7.15 µM | hit rate 8% among 360; in the data active = inhibition above about 18%
Numbers without * were called inactive; i = inactive; nt = no result shown; + = active, no number; ! = not active in a repeat.

SMILES	IDE cell inh	CRFBP-R2 agonist	Cardiac RTF inh	cardiac RTF act	IDE cell activ	TPT1 inhibitor	IDE cell inh cf	HEK cytotox	others
C[CH2][Hg][S]c1ccccc1C(=O)O	53*	-2	+	i	-50	-4	21*	122*	RTF Ca inh conf=i
CCOc1cccc(OCC)c2c(C)[n+](CC3CCCO3)c(C)c1-2 (centres undefined)	0	5	-5	-16	2	-8	nt	nt
CCOCCN1CCC(OC(C)=O)C(C)C1 (centres undefined)	2	3	-2	11	7	1	nt	nt
O=c1[nH]c(=O)n(-c2ccccc2)c(O)c1/C=C/C=Nc1ccccc1	34*	28	-71	78*	-26	157*	35*	3	TPT1 inh confirm=166*;RNase T1 counter=160*
Nc1ccc(C2(c3ccc(N)cc3)CCCCC2)cc1	-1	-1	-7	0	4	2	nt	nt
Nc1c(C(=O)NCc2ccco2)c2nc3ccccc3nc2n1Cc1ccccc1	4	-1	7	1	-2	3	nt	nt
C=CCn1c(O)c(/C=C2/C=CC=N2)c(=O)[nH]c1=O	-2	4	0	1	2	-1	nt	nt
Cc1nc2cc(F)ccc2n1C1CCN(Cc2nnnn2CCc2ccccc2)CC1	-5	-2	18*	3	4	3	nt	nt	RTF Ca inh conf=-3
CCN(CC)c1ccc(/C=C2\C(=O)NC(=S)N(c3ccc(OC)cc3OC)C2=O)o1	33*	29	-101	76*	-33	141*	36*	4	TPT1 inh confirm=150*;RNase T1 counter=142*
NCCc1cc(O)c(O)cc1O	nt	1	26*!	-9	2	nt	nt	nt	RTF Ca inh conf=3
COc1ccc(-n2c(/C=C/c3ccc4c(c3)OCO4)nc3ccccc3c2=O)cc1	10	-2	-7	6	0	-1	nt	nt
COc1ccccc1-n1c(-c2ccccc2Cl)nc2ccccc2c1=O	1	-2	-4	3	-1	1	nt	nt
COCCOC(=O)c1c(C)n(C)c2ccc(OC(=O)N(C)C)cc12	1	3	-2	-1	-7	-3	nt	nt
O=C(N/N=C/c1c(O)n(CCc2ccccc2)c(=O)[nH]c1=O)c1ccncc1	5	1	-21	1	-6	7	nt	nt
Cc1cc(C)cc(N2C(=O)/C(=C\c3ccc(N4CCN(C)CC4)o3)C(=O)NC2=S)c1	8	57*	nt	nt	nt	140*	nt	nt	TPT1 inh confirm=151*;RNase T1 counter=141*
CN1CCC2(CC1)C(C#N)=C(N)NC(S)=C2C#N	3	4	-27	21	-1	50*!	nt	nt	TPT1 inh confirm=16;RNase T1 counter=28*
CN(C)[C@@H]1C(=O)C(C(N)=O)=C(O)[C@@]2(O)C(=O)C3=C(O)c4c(O)cccc4[C@@](C)(O)C3C[C@@H]12 (some centres undefined)	6	7	1	-1	10	-3	nt	nt
NC(Cc1cc(O)c(O)cc1O)C(=O)O (centres undefined)	-5	nt	nt	nt	nt	31*	nt	nt
COc1ccc(N2C(=O)NC(=O)/C(=C/c3ccc(N4CCOCC4)cc3)C2=O)cc1	3	nt	nt	nt	nt	3	nt	nt
NS(=O)(=O)c1ccc(N=Cc2c(O)n(-c3ccccc3)c(=O)[nH]c2=O)cc1	5	3	nt	nt	nt	9	nt	nt
Cc1ccc(S(=O)(=O)NP(=O)(Oc2ccccc2)Oc2ccccc2)cc1	5	-1	-3	1	-1	24*	nt	nt	TPT1 inh confirm=9;RNase T1 counter=19
O=c1[nH]c(=S)n(Cc2ccc(F)cc2)c(O)c1/C=N/N1CCCCC1	9	2	6	0	8	-1	nt	nt
O=c1[nH]c(=O)n(Cc2ccccc2)c(O)c1/C=N/NCCO	16*	3	nt	nt	nt	24	2	6
NC(=O)c1ccc(OCCC(O)N2CC=C(c3ccc(F)cc3)CC2)cc1 (centres undefined)	3	-1	95*	-2	5	1	nt	nt	RTF Ca inh conf=-4
CCOc1ccccc1N1C(=O)CC(=O)NC1=O	-3	17	-7	-2	4	8	nt	nt
SMILES	IDE cell inh	CRFBP-R2 agonist	Cardiac RTF inh	cardiac RTF act	IDE cell activ	TPT1 inhibitor	IDE cell inh cf	HEK cytotox	others
CC(C)[C@H]1C(=O)N2CCC[C@H]2[C@]2(O)O[C@](NC(=O)[C@@H]3C=C4c5cccc6[nH]cc(c56)C[C@H]4N(C)C3)(C(C)C)C(=O)N12	4	21	-28	27	-4	-16	nt	nt
COc1cccc(-n2c(/C=C/c3ccc(O)c(O)c3)nc3ccccc3c2=O)c1	160*	5	8	1	-101	55*	26*	17	TPT1 inh confirm=65*;RNase T1 counter=68*
COc1ccc(-n2c(O)c(/C=C/C=Nc3ccccc3)c(=O)[nH]c2=O)cc1	159*	105*	-223	202*	-192	178*	51*	1	TPT1 inh confirm=196*;RNase T1 counter=177*
OC(CN1CCC(c2c[nH]c3ccccc23)CC1)C(F)(F)F (centres undefined)	-1	1	-1	-2	-2	0	nt	nt
CN1C(=O)C(=Cc2ccc(N3CCCCCC3)cc2)C(=O)N(C)C1=O	-4	2	-3	-4	4	7	nt	nt
O=C(CCCN1CCC2(CC1)C(=O)NCN2c1ccccc1)c1ccc(F)cc1	-3	137*	3	-2	-2	-2	nt	nt
CCn1c(O)c(N=Nc2ccc(S(=O)(=O)N3CCOCC3)cc2)c(=O)n(CC)c1=S	0	-2	3	-6	1	6	nt	nt
CC[C@H](C)/C=C(C)/C=C/C1=CC2=C(Cl)C(=O)[C@](C)(OC(C)=O)C(=O)C2=CO1	4	5	39*	-35	5	nt	nt	nt	RTF Ca inh conf=21*
Cc1ccc(N=Nc2c(O)[nH]c(=O)[nH]c2=O)c([N+](=O)[O-])c1	3	-6	8	12	1	-1	nt	nt
CCCCCCCCC(=O)NCc1ccc(O)c(OC)c1	0	-1	19*	3	7	-1	nt	nt	RTF Ca inh conf=-3
COc1ccc(-n2c(/C=C/c3ccc(O)cc3)nc3ccccc3c2=O)cc1	31*	0	0	-2	-34	8	76*	15
CCCNS(=O)(=O)c1ccc(OCC(=O)N2CCN(Cc3ccc4c(c3)OCO4)CC2)cc1	5	-1	18*	3	1	0	nt	nt	RTF Ca inh conf=-3
CNS(=O)(=O)c1ccc(N=Cc2c(O)n(-c3ccc(C)cc3)c(=O)[nH]c2=O)cc1	6	0	-4	0	0	22	nt	nt
COc1ccc(-n2c(/C=C/c3ccc(O)c(OC)c3)nc3ccccc3c2=O)cc1	34*	0	-14	6	-43	45*	102*	26*	TPT1 inh confirm=57*;RNase T1 counter=67*
